Only some compounds are listed: those with a hit (about 2.4% of all), similar ones and a draw of the others.
POLK inh = DNA polymerase kappa (human) inhibition; purified Pol kappa, fluorescent DNA synthesis assay, 10 min; Potency, µM (titrated, usually from 107 µM), for the others: top-dose activity, negative = inhibition, hits mostly inhibitors; actives 0.53% (n = 400,000); also: % is scaled to controls: 0 for no effect and ±100 for the full control effect
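Kinetic fluorescence readout at 0 and 10 min followed reaction start with substrate at 50 nM final. Beforehand, enzyme (10 nM Pol kappa) stood 15 min with compound at room temperature; buffer-only wells were negative controls.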
Pol beta inh = DNA polymerase beta (human) inhibition; P06746; Pol beta primer extension/strand displacement, fluorescence kinetic; Potency, µM (doses to about 114 µM), for the others: at the highest dose activity change, negative = inhibition, hits mostly inhibitors; actives 1.3% (n = 340,000); also: % is scaled to controls: 0 for no effect and ±100 for the full control effect
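Preincubation: enzyme (10 nM) with compound, 15 min, RT. Reaction: substrate added to 50 nM final. Reads: 0 and 10 min. Analysis: normalized, Hill fit.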
Pol eta inh = inhibitors of human DNA polymerase eta; Potency, µM (top dose mostly 114 µM), without a hit: at the top dose activity change, negative = inhibition, most hits filed as inhibitors; actives 1.2% (n = 390,000); Q9Y253; recombinant Pol eta, fluorescent DNA replication assay; also: % is scaled to controls: 0 for no effect and ±100 for the full control effect
Target sequence (Q9Y253 whole entry, looked up): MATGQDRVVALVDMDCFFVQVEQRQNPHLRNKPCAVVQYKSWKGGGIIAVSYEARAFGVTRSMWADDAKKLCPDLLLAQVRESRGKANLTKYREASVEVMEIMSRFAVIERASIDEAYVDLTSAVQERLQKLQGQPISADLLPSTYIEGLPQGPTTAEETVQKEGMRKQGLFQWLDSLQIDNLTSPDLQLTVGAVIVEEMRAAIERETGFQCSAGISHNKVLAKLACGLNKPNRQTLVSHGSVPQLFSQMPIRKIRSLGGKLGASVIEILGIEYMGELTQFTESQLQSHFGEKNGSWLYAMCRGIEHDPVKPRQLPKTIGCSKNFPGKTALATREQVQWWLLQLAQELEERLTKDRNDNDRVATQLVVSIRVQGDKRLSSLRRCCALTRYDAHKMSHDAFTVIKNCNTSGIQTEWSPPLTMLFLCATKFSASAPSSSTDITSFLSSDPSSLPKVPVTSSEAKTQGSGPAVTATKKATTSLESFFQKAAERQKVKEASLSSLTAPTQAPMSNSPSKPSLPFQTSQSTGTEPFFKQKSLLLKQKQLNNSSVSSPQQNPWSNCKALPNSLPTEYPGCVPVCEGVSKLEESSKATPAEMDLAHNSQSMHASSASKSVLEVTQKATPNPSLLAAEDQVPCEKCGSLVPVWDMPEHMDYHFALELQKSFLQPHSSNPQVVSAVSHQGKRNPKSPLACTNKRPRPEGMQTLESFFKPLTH
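Pol eta at 10 nM preincubated with compounds 15 min at room temperature; reaction started with fluorescent substrate (50 nM final) and read kinetically at 0 and 10 min.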
GLS inhibitor = inhibitors of human glutaminase (GLS); AID 624170; actives 0.21% (n = 410,000); Potency, µM (series often up to 45.5 µM), inactives show at the highest dose activity change, negative = inhibition, hits mostly inhibitors; GLS enzymatic activity, qHTS titration; also: % is scaled to controls: 0 for no effect and ±100 for the full control effect
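Coupled fluorescence readout: glutamate oxidase/HRP/Amplex Red detect glutamate formed by hKGA from L-glutamine (1 mM solution added). Buffer 45 mM KH2PO4 pH 8.2, 0.02% Tween-20; reads at t0 and 30 min RT.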
KAT2A inh = blocks human GCN5L2 histone acetyltransferase; actives 0.21% (n = 390,000); GCN5L2 HAT assay, ThioGlo1 CoA-SH fluorescence; AID 504327; Q92830; Potency, µM (top dose mostly 58.9 µM), without a hit: top-dose activity change, negative = inhibition, most hits filed as inhibitors; also: % is scaled to controls: 0 for no effect and ±100 for the full control effect
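Compounds, pin-transferred from DMSO stocks, meet 20nM GCN5L2 for 15 min before the reaction begins with H3(1-25) peptide (75uM) and acetyl-CoA (70uM). Thiol-reactive ThioGlo1 reports CoA release over 20 min at room temperature.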
POLI inh = inhibitors of human DNA polymerase iota | Pol iota fluorescent replication assay, 10 min | Potency, µM (series often up to 115 µM), for the others: at the top dose activity, negative = inhibition, most hits filed as inhibitors | actives 1% (n = 390,000)
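Pol iota at 10 nM preincubated 15 min with compounds at room temperature; reaction started with fluorescent substrate, 50 nM final. Fluorescence read kinetically at 0 and 10 min; buffer-only wells as negative control.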
Numbers without * were called inactive; ? = inconclusive; · = no result shown; [ ] = remark or other dose. Calls follow the shape of the dose curve; as a rule, active = well fitted inhibition curve with a large enough effect; inconclusive = small, poorly fitted or top-dose-only effect, or another doubt; inactive = no such curve, though single readings can be large or run the other way. Potency is read from the fitted curve at half-maximal effect.

SMILES	POLK inh	Pol beta inh	Pol eta inh	GLS inhibitor	KAT2A inh	POLI inh
CC[N+](C)(C)c1ccc(/C=C/c2ccnc3ccccc23)cc1	?	·	·	·	·	79.4µM*
O=C1NC(=S)S/C1=C\c1cc2ccccc2nc1N1CCCCC1	-4.2%	?	39.8µM*	0.2%	-4.1%	-8.6%
CCOC(=O)c1c(C)oc2nc(C)nc(Nc3cc(C)cc(C)c3)c12	-3.0%	6.9%	8.0%	-1.2%	-7.1%	-19.2%
Cn1nc2c(c1C(=O)N1CCCC(C(=O)c3cc(F)ccc3F)C1)CCCC2 (stereo not given)	-2.4%[60.1 µM]	1.1%	-19.3%	4.1%	-0.9%	-17.7%
Cc1ccc(S(=O)(=O)c2nnn3c2nc(NC2CCCCC2)c2sccc23)cc1	-10.8%	-19.2%	-11.4%	-11.2%	-3.5%	9.5%
Cc1ccc(-c2cc(C3C4C=CCCC4(C)C(=O)N3Cc3ccccc3)ccc2F)cc1 (stereo not given)	-5.5%	·	·	·	·	-2.7%
Cc1cc(N2CCN(c3ccc(F)cc3)CC2)nc2cc(O)ccc12	-1.8%	24.2%	-17.8%	42.2%	-9.0%	-18.4%
CC(/C=C/c1ccc(C)o1)=C\C(=O)O	-1.8%	39.4%	0.8%	4.3%	?	-20.5%
Cc1cc(Cl)n2c(nc3ccccc32)c1C#N	-4.5%	89.1µM*	39.8µM*	3.7%	-2.1%	22.4µM*
Cc1ccc(C(=O)c2cn(Cc3ccc(F)cc3)c3nc(C)ccc3c2=O)cc1	-15.7%	1.3%	-9.4%	-12.6%	10.2%	79.4µM*
Cc1ccc(S(=O)(=O)NNc2ccccc2)cc1	-10.4%	25.8%	-14.2%	7.9%	28.2µM*	-9.1%
Cc1ccc(-c2csc(NC(=S)NC(=O)/C=C/c3ccco3)n2)cc1	?	3.8%	-2.6%	4.3%	-9.4%	50.1µM*
CCNc1ncc2nc(-c3ccccc3)c(=O)n(Cc3cccc(OC)c3)c2n1	-4.0%[60.1 µM]	·	·	·	-8.4%	·
CCc1nnc(NC(=O)C(=O)NCCOC(=O)c2ccccc2Cl)s1	-7.6%[60.1 µM]	68.8%	-9.3%	27.7%	3.16µM*	12.3%
CCC(C)(C)NC(=O)c1cc(S(=O)(=O)N2CCc3ccccc32)cn1C	-36.0%	5.9%	-13.2%	-0.1%	-15.1%	5.9%
O=C1OC2(c3ccc(O)cc3Oc3cc(O)ccc32)c2ccccc21	29.9µM*	·	·	2.8%	?	·
C=C(Br)COC(c1ccco1)[C@H](Cc1ccccc1)NC(=O)OC(C)(C)C (stereo not given in full)	-14.7%	·	·	·	·	16.6%
Cc1ccc(NC(=O)c2cc(=O)n(Cc3ccccc3)c(=O)[nH]2)cc1C	0.8%	39.8µM*	-29.0%	0.5%	-5.1%	?
CCCCCCCCCCCCCCCCCC(=O)OCCO	·	·	·	21.0%	·	·
O=S(=O)(Nc1nc2ccc(S(=O)(=O)N3CCCC3)cc2s1)c1ccc(F)cc1	-27.9%	-1.8%	89.1µM*	27.1%	-12.5%	?
CCCc1ccc(C(=O)NNC(=O)c2ccc(Cl)cc2)cc1	-28.3%	31.6µM*	?	17.8%	-20.3%	?
FC(c1nc2ccccc2[nH]1)C(F)(F)F (stereo not given)	3.8%	1.1%	2.1%	-9.9%	-1.9%	138.4%
COc1cc(OC)c(/C=C/c2cc3ccccc3c[n+]2C)c(OC)c1	-32.0%	·	·	·	·	?
CN(C)c1ccc(-c2c(C3C4C=CCCC4(C)C(=O)N3Cc3ccccc3)ccc3ccccc23)cc1 (stereo not given)	-10.4%	·	·	·	·	-8.9%
O=C(O)c1cc(N(Cc2ccccc2O)Cc2ccccc2O)ccc1O	44.7µM*	·	·	·	·	14.1µM*
SMILES	POLK inh	Pol beta inh	Pol eta inh	GLS inhibitor	KAT2A inh	POLI inh
Nc1nc2ccc(O)cc2s1	-13.2%	-19.0%	-14.4%	12.6µM*	-0.2%	10.6%
NS(=O)(=O)c1ccc(NC(=O)CSc2ncnc3ccccc23)cc1	-2.9%	31.6µM*	-13.7%	-1.2%	-2.3%	-23.7%
Cc1cc2oc(=O)cc(-c3ccccc3)c2c(C)c1-c1ccoc1	-5.8%	·	·	·	5.3%[88.6 µM]	·
COc1ccc(C(=O)CSc2nnc(-c3ccco3)c(-c3ccco3)n2)cc1	-75.0%	12.6µM*	12.6µM*	9.8%	-26.9%	?
CN1CCCc2ccccc21	-6.6%	·	·	·	·	4.8%
Cc1nc(-c2ccc(C(=O)Nc3cccc(Br)c3)cc2)cs1	-13.4%	31.6µM*	-17.2%	-5.3%	-10.8%	?
CCN(CC)c1ccc(N=Cc2ccccc2[N+](=O)[O-])cc1	-17.7%	-0.6%	-13.2%	23.4%	-10.8%	?
O=C(Nc1ccc(N2CCN(C(=O)c3ccccc3)CC2)cc1)c1ccc([N+](=O)[O-])o1	-19.9%	25.1µM*	?	30.3%	-3.7%	?
C[n+]1ccc(/C=C/c2ccc(C=S)cc2)c2ccccc21	-22.9%	·	·	·	·	89.1µM*
N=c1c(C(=O)NCc2ccc3c(c2)OCO3)cc2c(=O)n3ccccc3nc2n1Cc1cccnc1	-20.1%	39.8µM*	?	-8.1%	-1.9%	39.8µM*
C#C[C@@]1(O)CC[C@@H]2[C@H]3CCC4=C/C(=N\O)CC[C@H]4[C@@H]3CC[C@]21CC	-0.5%[19.4 µM]	·	·	22.8%	-9.1%	·
Nc1ccc(/C=C/c2ccnc3ccccc23)c(N)c1	9.4%	·	·	·	·	46.0%
Cc1ccc(-c2nc3ccc(C(=O)O)cc3nc2-c2ccc(C)cc2)cc1	-17.6%	13.7%	-0.2%	-22.8%	-10.3%	5.0%
N=C1SC(c2ccccc2)C(=O)N1c1ncc(Cc2ccccc2)s1 (stereo not given)	-41.9%	50.1µM*	-0.3%	1.9%	-5.2%	2.4%
